“And” between values parts separate entries of the source, which are not always exact repeats. Equal values may be shown once. Inconclusive results are not listed. A call without a number means that no potency is given here. A number with no mark means an inactive call. The source made the active and inactive calls. Calls come from the whole dose curve; as a rule, active = well fitted inhibition curve with a large enough effect in the repeat runs; inconclusive = weak or mixed curves; inactive = no such curve, though single readings can be large or run the other way.
Molecular target: Cytochrome P450 2D6 (Homo sapiens) (UniProt P10635)
Sequence (P10635 whole entry, looked up): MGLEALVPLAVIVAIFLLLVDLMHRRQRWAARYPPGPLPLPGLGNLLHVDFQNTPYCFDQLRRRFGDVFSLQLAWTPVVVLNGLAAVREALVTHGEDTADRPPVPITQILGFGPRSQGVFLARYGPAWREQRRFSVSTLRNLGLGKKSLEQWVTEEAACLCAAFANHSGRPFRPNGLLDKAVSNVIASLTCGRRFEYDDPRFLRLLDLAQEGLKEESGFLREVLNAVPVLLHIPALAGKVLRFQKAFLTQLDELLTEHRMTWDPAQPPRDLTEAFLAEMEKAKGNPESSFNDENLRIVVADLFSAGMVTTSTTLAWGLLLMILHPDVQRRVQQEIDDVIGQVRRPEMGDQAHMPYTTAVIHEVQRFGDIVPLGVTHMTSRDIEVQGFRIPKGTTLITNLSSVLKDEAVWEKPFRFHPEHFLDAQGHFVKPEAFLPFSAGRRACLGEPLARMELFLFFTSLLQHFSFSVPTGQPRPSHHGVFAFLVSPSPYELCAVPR
Experiment: Cytochrome P450 Family 2 Subfamily D Member 6 (CYP2D6) small molecule antagonists: luciferase reporter qHTS assay (AID 1671196); note: nearly all actives have a fitted effect of over 50% in size
Conditions: P450-Glo CYP2D6 enzyme assay, luciferin luminescence, 1 h; series mostly up to 115 µM
Description: U.S. Tox21 Program National Center for Advancing Translational Sciences [NCATS] U.S. Environmental Protection Agency [EPA] National Institutes of Environmental Health Sciences [NIEHS] National Toxicology Program [NTP] U.S. Food and Drug Administration [FDA] Tox21 Assay Overview: Cytochrome P450 (CYP) enzymes are membrane-bound hemeproteins that play a key role in metabolism of drugs and xenobiotics. Evaluation of the effect of chemicals on CYP isozymes is useful to minimize the adverse drug reactions and toxicities in drug development process. Tox21 chemicals were tested for their effect on CYP enzyme activities by using P450-Glo (TM) screening systems (Promega Corporation, Madison, WI). These systems provide a luminescent method containing proluciferin substrates and are converted to luciferin products by CYP isozymes. The luciferin products formed are detected with a luciferin detection reagent, and the amount of light produced is proportional to CYP activity. P450-Glo (TM) CYP2D6 screening system (Catalog. No. V9890) was used to detect the compounds that interfere in CYP2D6 activity.
Tox21 Assay Protocol Summary: Two ul of enzyme-substrate mix was dispensed into medium binding white/solid 1536-well plates (Greiner Bio-One North America Inc., Monroe, NC) using a BioRaptr Flying Reagent Dispenser (FRD, Beckman Coulter, Brea, CA). […] The assay plates were incubated at room temperature for 10 min. Then 2 ul of NADPH regeneration solution was added to each well of the assay plates using an FRD and incubated at room temperature for 1 h. The reaction was stopped by adding 4 ul of detection reagent using an FRD and after 20 min incubation at room temperature the luminescence signal was measured using a ViewLux plate reader (Perkin Elmer, Shelton, CT). Data were expressed as relative luminescence units.
Potency is the fitted concentration of half-maximal effect.

Compound	Potency	activity change, negative = inhibition
COc1ccccc1OCCNCC(O)COc1cccc2[nH]c3ccccc3c12 (stereo not given)	1.55 µM (active)	
CC(=O)Oc1ccc(C2(c3ccc(OC(C)=O)cc3)C(=O)Nc3ccccc32)cc1	inactive	
Nc1ncnc2c1ncn2[C@@H]1O[C@H](COP(=O)(O)O)[C@@H](O)[C@H]1O	inactive	
C1CC(COCC2CO2)CCC1COCC1CO1 (stereo not given)	inactive	
CC(C)C(=O)OCc1ccccc1	inactive	
CCCCCCCCCCCC(=O)N(CC)CC	inactive	
C=CC/C=C/C/C=C/C/C=C/C	inactive	
CCCCCCCC(C)=O	inactive	
c1ccc(Sc2ccccc2)cc1	inactive	
CCN(CC)CCCN(c1ccccc1)C1Cc2ccccc2C1	0.389 µM (active)	
CCCC(C)CCC(C)=O (stereo not given)	inactive	
c1cc[nH]c1	inactive	
CCN=c1cc2oc3cc(NCC)c(C)cc3c(-c3ccccc3C(=O)OCC)c-2cc1C	17.8 µM (active) and 20 µM (active)	
CCO[Si](C)(C)OCC	inactive	
Nc1ccc2cc3ccc(N)cc3nc2c1	39.9 µM (active)	
O=S(O)O		-20.2% [at 23.6 µM]
CCC1CCCCC1	inactive	
CCN(CC)CCNc1ccc(CO)c2sc3ccccc3c(=O)c12	3.47 µM (active)	
O=C(Oc1ccccc1)c1cccc(C(=O)Oc2ccccc2)c1	28.9 µM (active)	
CCOCN(C(=O)CS(=O)(=O)O)c1c(C)cccc1CC	inactive	

Compound	Potency	activity change, negative = inhibition
CCCCCCS	inactive	
CCCCN(CCCC)CCC(O)c1cc2c(Cl)cc(Cl)cc2c2cc(C(F)(F)F)ccc12 (stereo not given)	1.55 µM (active)	
CCC(C)(C)c1cc(O)c(C(C)(C)CC)cc1O	inactive	
CCCCOC(=O)C(C)CC (stereo not given)	inactive	
CCN=C1C=CC(=C(c2ccc(N(CC)CC)cc2)c2ccc(N(CC)CC)cc2)c2ccccc21	12.6 µM (active)	
CC(C)(c1cc(Br)c(O)c(Br)c1)c1cc(Br)c(O)c(Br)c1	inactive	
Cc1cc(Nc2ccc(O)cc2)ccc1N	39.8 µM (active)	
CC(=O)C=O	inactive	
COc1ccc2sc(C(=O)Nc3nnn[nH]3)c(OC(C)C)c2c1	inactive	
Cc1nc(Nc2ncc(C(=O)Nc3c(C)cccc3Cl)s2)cc(N2CCN(CCO)CC2)n1	inactive	
CC(=O)O[C@@H]1C[C@@H]2CC[C@@]1(C)C2(C)C	inactive	
C=C(C)CCCC	inactive	
COc1cc(C=C2CCC/C(=C\c3ccc(O)c(OC)c3)C2=O)ccc1O	inactive	
Clc1cccnc1	inactive	
CSc1c(Cl)c(Cl)c(Cl)c(Cl)c1Cl	inactive	
CCOC(OCC)C(=O)c1ccccc1	inactive	
OCCCS	inactive	
C(=C/c1ccccc1)/c1ccccc1	inactive	
NC(=O)c1nc(-c2cccc(-c3cc(F)ccc3OCC(F)(F)C(F)(F)F)c2)n[nH]1	79.6 µM (active)	
CC(C)(C)c1n[nH]c(=O)n(N)c1=O	inactive	
